Drawing on ChEMBL document CHEMBL3988442, “University of Dundee, Small-Polar-MMV Screening Library” (2021), this text covers Percent Effect for 8 molecules.

For some of these results: Entries with a potency or affinity are not part of this list.

Common to all, as to set-up: scale not given: direction of the effect not stated beside the values
Test [1] deals with Protein translocase subunit SecA (Escherichia coli (strain K12)) (UniProt P10408). Put plainly: Assay to Identify E. coli SecA ATPase Inhibitors. It is filed as functional. The following applies: 30 µM.
Chain of Protein translocase subunit SecA (Escherichia coli (strain K12)) (P10408 whole entry): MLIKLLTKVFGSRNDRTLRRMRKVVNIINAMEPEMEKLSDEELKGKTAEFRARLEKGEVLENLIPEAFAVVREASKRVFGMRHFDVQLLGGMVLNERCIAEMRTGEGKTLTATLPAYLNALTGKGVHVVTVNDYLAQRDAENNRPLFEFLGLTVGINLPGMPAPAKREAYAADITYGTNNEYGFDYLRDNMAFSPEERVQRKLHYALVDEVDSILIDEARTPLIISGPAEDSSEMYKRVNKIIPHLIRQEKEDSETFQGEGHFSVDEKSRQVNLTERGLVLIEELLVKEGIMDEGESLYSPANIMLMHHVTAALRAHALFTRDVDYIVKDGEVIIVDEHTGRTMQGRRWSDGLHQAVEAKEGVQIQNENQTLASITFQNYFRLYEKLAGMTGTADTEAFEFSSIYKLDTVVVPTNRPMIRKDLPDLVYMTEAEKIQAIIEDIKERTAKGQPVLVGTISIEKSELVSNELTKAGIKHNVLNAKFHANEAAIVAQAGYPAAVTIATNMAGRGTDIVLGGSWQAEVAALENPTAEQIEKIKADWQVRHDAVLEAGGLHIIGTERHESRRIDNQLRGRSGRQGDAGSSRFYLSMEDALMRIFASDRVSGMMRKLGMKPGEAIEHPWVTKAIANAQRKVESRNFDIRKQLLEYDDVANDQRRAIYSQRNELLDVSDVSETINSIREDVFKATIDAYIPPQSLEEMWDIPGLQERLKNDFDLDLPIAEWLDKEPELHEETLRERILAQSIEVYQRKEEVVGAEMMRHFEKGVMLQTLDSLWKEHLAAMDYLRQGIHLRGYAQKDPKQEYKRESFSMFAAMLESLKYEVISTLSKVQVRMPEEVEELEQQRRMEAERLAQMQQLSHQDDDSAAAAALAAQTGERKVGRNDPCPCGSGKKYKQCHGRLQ
For test [2], the target named is T1, Ubiquitin-activating enzyme e1, putative (Leishmania donovani (strain BPK282A1)) (UniProt E9BSI1).
T1 sequence (whole entry): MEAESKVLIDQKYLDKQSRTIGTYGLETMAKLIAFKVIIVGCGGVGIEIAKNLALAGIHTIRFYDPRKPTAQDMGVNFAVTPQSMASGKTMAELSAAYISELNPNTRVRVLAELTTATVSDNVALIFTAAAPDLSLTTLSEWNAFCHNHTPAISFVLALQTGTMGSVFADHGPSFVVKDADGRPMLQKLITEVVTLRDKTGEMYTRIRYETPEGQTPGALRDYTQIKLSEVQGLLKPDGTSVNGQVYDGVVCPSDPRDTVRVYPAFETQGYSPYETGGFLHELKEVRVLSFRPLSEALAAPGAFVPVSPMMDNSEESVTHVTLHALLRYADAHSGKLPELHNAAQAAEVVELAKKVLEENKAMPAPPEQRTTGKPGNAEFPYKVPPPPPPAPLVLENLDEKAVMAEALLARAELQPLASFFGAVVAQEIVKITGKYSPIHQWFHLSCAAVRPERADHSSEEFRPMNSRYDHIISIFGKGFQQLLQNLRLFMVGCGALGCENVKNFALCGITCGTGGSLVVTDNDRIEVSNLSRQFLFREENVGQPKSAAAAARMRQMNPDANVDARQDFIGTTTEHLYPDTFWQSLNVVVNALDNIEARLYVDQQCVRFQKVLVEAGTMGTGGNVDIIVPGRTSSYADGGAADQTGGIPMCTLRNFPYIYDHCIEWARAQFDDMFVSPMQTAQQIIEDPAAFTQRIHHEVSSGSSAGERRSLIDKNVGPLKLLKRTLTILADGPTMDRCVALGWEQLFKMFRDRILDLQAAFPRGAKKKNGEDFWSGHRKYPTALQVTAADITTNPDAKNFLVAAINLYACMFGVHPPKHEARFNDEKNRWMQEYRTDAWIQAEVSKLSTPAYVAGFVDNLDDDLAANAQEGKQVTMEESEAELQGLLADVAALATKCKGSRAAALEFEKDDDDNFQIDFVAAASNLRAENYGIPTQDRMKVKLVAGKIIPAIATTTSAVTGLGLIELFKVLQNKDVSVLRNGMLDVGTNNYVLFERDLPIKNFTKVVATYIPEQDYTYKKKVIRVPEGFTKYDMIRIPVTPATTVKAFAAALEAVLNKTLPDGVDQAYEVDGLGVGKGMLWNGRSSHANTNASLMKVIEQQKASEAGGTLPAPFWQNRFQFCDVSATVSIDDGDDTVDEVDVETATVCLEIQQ
Put plainly: Leishmania donovani Ubiquitin Activating Enzyme (LdE1). The format is functional. As to conditions: 30 µM.

Test [3] addresses AMP-activated protein kinase, AMPK (Homo sapiens) (UniProt P54646+O43741+P54619+Q9UGJ0+Q9Y478+Q13131+Q9UGI9). Put plainly: AMP-dependent Kinase enzyme assay. An in vitro enzyme assay that detects ADP turnover that is directly proportional to AMPK activity. This uses naive AMPK that is activated during the assay with MK-8722. The format is functional. The following applies: 30 µM.

The target in test [4] is Sialic acid-binding Ig-like lectin 9 (Homo sapiens) (UniProt Q9Y336). Put plainly: Hs-Siglec9 ALPHAscreen SOP 20170721. As to conditions: 10 µM. On the technique in general: In Alpha technology, singlet oxygen from a donor bead excites a nearby acceptor bead.
Chain of Sialic acid-binding Ig-like lectin 9 (Homo sapiens) (Q9Y336 whole entry): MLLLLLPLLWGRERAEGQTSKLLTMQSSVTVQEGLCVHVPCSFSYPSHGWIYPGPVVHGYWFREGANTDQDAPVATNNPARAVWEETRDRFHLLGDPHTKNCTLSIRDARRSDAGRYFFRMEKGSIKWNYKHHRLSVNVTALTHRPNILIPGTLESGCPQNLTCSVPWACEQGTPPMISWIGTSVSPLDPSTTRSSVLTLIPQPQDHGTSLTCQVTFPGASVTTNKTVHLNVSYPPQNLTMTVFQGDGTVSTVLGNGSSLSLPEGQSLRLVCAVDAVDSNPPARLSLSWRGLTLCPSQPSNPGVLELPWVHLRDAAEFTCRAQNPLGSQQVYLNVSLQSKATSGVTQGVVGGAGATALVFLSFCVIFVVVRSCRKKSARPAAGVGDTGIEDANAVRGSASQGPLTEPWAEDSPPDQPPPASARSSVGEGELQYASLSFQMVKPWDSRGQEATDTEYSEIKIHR
Test [5] concerns Trypanosoma cruzi. Put plainly: Trypanosoma cruzi phosphomannomutase and mannose-1-phosphate guanylyltransferase assay. As to conditions: 10 µM. The format is functional.
Test [6] addresses T2, Arginase-2, mitochondrial (Homo sapiens) (UniProt P78540).
T2 sequence (whole entry): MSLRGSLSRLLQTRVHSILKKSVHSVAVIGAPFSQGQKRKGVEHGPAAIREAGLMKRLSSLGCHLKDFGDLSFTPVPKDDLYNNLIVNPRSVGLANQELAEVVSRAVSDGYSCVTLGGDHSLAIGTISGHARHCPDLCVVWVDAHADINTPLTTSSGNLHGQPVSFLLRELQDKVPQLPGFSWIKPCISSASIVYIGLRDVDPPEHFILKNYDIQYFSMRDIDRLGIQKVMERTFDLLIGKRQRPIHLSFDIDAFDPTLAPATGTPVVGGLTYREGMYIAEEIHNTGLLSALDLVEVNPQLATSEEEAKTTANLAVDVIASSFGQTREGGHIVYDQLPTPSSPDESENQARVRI
Put plainly: in vitro enzyme assay to detect the production of urea directly proportional to the activity of Arginase II. Also: in the data most compounds retested in dose-response had high values. It is filed as functional. The following applies: 33.3 µM.

For test [7], the target named is T3, Proteasome subunit beta (Trypanosoma cruzi) (UniProt O96673).
T3 sequence (whole entry): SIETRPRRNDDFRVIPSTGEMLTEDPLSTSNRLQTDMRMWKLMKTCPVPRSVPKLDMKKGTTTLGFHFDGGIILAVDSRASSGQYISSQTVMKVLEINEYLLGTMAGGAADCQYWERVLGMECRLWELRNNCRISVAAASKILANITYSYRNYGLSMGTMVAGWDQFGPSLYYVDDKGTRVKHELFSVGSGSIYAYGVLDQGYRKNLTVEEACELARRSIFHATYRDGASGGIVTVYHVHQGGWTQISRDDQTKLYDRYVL
Put plainly: Trypanosoma cruzi proteasome chymotrypsin-like activity (TcProtChymo) assay. Also: in the data most compounds retested in dose-response had high values. As to conditions: 9.37 µM. It is filed as functional.

The species named for test [8] is Homo sapiens. Put plainly: To identify inhibition of the IFN signalling (Jak-Stat) pathway via expression of an eGFP reporter gene under the control of an IFN-stimulated response element (ISRE) containing MxA promoter. It is filed as functional. As to conditions: 30 µM. Background: A reporter such as luciferase makes a cellular process visible.
The target in test [9] is T4, Tyrosyl-tRNA synthetase, putative (Trypanosoma cruzi (strain CL Brener)) (UniProt Q4DSP6).
T4 sequence (whole entry): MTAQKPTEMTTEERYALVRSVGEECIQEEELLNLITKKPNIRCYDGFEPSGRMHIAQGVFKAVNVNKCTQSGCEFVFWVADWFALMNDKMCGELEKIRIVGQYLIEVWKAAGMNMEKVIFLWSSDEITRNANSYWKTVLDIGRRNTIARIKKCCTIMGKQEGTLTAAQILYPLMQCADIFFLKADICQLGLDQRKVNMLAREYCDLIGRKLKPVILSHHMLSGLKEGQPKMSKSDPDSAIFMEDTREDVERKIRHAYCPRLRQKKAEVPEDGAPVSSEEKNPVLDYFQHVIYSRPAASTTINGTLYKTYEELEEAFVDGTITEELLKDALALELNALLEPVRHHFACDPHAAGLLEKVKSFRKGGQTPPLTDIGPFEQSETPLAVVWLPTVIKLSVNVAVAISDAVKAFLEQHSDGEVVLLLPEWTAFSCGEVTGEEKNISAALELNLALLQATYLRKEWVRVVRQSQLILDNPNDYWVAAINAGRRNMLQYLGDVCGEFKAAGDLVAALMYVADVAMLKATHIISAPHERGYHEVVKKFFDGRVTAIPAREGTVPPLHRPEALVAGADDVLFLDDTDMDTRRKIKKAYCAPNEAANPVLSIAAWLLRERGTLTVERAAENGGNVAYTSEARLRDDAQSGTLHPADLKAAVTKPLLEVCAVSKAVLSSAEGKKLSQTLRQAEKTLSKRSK
Put plainly: Trypanosoma cruzi tyrosyl tRNA synthetase (TcYRS) _High Tyrosine SOP. Also: in the data most compounds retested in dose-response had high values. As to conditions: 30 µM. The format is functional.

For test [10], the target named is T4, Tyrosyl-tRNA synthetase, putative (Trypanosoma cruzi (strain CL Brener)). Put plainly: Trypanosoma cruzi tyrosyl tRNA synthetase (TcYRS) SOP. The format is functional. The following applies: 30 µM.
In test [11] the target is Chromo domain-containing protein 1 (Saccharomyces cerevisiae (strain ATCC 204508 / S288c) (Baker's yeast)) (UniProt P32657). Put plainly: ScCHD-1 Enzyme Inhibition Assay. Also: in the data most compounds retested in dose-response had high values. It is filed as functional. The following applies: 30 µM.
Chain of Chromo domain-containing protein 1 (Saccharomyces cerevisiae (strain ATCC 204508 / S288c) (Baker's yeast)) (P32657 whole entry, the tested form may be a part): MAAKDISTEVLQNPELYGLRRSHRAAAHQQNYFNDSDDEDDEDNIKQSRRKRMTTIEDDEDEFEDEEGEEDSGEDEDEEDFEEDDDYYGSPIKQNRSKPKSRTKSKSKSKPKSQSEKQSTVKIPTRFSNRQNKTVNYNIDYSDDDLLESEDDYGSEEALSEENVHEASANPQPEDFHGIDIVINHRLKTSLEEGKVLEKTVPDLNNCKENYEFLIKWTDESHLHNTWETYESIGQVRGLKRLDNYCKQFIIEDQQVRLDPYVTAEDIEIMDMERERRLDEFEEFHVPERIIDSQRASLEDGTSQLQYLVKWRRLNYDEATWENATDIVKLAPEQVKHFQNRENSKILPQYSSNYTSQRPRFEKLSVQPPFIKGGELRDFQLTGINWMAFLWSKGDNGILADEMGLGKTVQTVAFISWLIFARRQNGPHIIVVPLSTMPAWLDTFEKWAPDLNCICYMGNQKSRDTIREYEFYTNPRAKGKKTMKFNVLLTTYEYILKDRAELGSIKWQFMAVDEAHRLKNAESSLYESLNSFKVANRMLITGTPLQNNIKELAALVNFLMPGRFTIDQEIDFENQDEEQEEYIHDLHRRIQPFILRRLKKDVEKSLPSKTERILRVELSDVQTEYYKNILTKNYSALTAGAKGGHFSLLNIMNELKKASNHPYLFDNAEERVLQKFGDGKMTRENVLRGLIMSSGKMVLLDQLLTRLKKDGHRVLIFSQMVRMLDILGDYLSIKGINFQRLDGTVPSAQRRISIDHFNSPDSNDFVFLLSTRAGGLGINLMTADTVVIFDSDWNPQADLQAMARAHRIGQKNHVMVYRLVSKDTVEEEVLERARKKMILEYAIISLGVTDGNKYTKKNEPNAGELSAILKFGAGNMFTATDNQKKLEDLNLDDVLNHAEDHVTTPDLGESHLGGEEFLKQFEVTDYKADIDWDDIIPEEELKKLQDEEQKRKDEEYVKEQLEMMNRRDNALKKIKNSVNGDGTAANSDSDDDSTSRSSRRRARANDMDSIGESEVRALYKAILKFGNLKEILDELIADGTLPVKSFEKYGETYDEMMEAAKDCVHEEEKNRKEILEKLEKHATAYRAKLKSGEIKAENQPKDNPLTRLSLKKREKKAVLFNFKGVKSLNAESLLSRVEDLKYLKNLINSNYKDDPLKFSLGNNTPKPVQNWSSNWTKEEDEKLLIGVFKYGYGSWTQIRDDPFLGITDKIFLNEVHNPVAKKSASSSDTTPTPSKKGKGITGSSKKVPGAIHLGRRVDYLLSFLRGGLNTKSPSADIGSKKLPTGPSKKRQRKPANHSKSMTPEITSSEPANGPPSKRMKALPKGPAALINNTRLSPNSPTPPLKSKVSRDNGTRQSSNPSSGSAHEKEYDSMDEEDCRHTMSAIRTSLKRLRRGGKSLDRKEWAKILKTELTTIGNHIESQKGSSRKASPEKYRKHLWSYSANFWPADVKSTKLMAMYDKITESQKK

As to `Cc1cc(C)n(CC2CCCN2C(=O)CCc2cscn2)n1` (stereo not drawn), the Percent Effect in test [1] was -2.42%; in test [2], -5.26%; in [3] it was 7.92%; in test [4] it was -2.27%; in [5], 8.08%; in test [6], 1.92%. Besides, the Percent Effect in test [7] was -4.51%; in test [8], -4.45%; in [9], -0.49%; in [10], 0%; in [11], 1.57%.
In the case of `CC(=O)Nc1nc(C(=O)NCc2ccc(N3CCCCCC3)nc2)cs1`, the Percent Effect was -1.32% in test [1]; 24.1% in [2]; 5.19% in test [3]; -5.11% in test [4]; -1.13% in [5]; -4.09% in test [6]. Also, the Percent Effect in [7] was 20.6%; in [8], 29.2%; in test [9], 4.17%; in test [10], 22.8%; in test [11] it was -18.9%.
In the case of `CN1C(=O)CC(C(=O)O)C12CCN(Cc1ccc(F)cc1Cl)CC2` (stereo not drawn), the Percent Effect in [1] was -3.75%; in test [2], 2.67%; in test [3], -7.2%; in test [4], 5.97%; in test [5] it was 3.41%; in [6], -0.521%. Further, the Percent Effect was 16% in test [7]; 15.5% in test [8]; 8.2% in test [9]; 13.6% in test [10]; -3.62% in test [11].
As to `O=C(c1ccccn1)N1CCc2c(nc(N3CCCC3)[nH]c2=O)C1`, the Percent Effect in test [1] was -7.12%; in test [2], 12.2%; in test [3], 0.895%; in test [4], 26.1%; in test [5] it was 0.198%; in [6], -3.48%. The Percent Effect in test [7] was 7.64%; in [8], 10.1%; in [9], 3.23%; in [10] it was 11.7%; in [11] it was -17.3%.
Regarding `Cc1ccc(S(=O)(=O)NC2CC2)cc1C`, the Percent Effect in [1] was 1.16%; in test [2], -1.39%; in test [3], -6.59%; in test [4], 11.8%; in [5] it was 0.875%; in [6], 20.3%. The Percent Effect in test [7] was 0%; in [8], 28.3%; in test [9], -1.05%; in test [10], 0%; in [11], 0.926%.
With `COc1cc(C)nc(N2CCN(C(=O)CCn3cc(C)cn3)CC2)n1`, the Percent Effect in test [1] is -1.32%; in test [2] it was 10.1%; in test [3], 1.67%; in test [4], 2.37%; in test [5] it was -6.52%; in test [6], 4.94%. Also, the Percent Effect in [7] was -6.47%; in test [8] it was 11%; in test [9] it was -6.4%; in test [10], 11.4%; in [11] it was -2.89%.
Take `O=C(c1ccco1)N1C[C@@H]2OCCN(CCN3CCCC3)[C@@H]2C1`: the Percent Effect is -2.67% in [1]; 5.41% in test [2]; 5.74% in test [3]; -2.98% in test [4]; -1.07% in test [5]; 1.59% in test [6]. The Percent Effect is 16.1% in test [7]; -16.1% in [8]; 2.16% in [9]; 5.13% in test [10]; 4.02% in [11].
For the molecule `COCC1Cn2nnc(-c3cnn(C)c3)c2CN1Cc1ccc(C)s1` (stereo not drawn), the Percent Effect is -0.562% in [1]; 10.8% in [2]; 12% in test [3]; -1.82% in [4]; 1.37% in test [5]; 18.3% in test [6]. Further, the Percent Effect in test [7] was -0.0845%; in test [8], 48.1%; in test [9], 6.93%; in test [10], 6.1%; in test [11], -4.26%.
